Experimental data reported in PMC4336329 (PLoS ONE, 2015).
The whole screen tested about 310,000 compounds, of which about 14,000 (4.5%) showed an effect of 50% or more. The effect is printed as a negative number. What follows is part of a selection rich in strong results, with near analogues and random picks from the rest.

biological target: human ether-à-go-go-related gene (hERG) potassium channel (human, UniProt Q12809); assay: primary screen, population patch clamp on CHO cells stably expressing hERG; higher = less effect of the substance
Sequence (Q12809 whole entry, looked up): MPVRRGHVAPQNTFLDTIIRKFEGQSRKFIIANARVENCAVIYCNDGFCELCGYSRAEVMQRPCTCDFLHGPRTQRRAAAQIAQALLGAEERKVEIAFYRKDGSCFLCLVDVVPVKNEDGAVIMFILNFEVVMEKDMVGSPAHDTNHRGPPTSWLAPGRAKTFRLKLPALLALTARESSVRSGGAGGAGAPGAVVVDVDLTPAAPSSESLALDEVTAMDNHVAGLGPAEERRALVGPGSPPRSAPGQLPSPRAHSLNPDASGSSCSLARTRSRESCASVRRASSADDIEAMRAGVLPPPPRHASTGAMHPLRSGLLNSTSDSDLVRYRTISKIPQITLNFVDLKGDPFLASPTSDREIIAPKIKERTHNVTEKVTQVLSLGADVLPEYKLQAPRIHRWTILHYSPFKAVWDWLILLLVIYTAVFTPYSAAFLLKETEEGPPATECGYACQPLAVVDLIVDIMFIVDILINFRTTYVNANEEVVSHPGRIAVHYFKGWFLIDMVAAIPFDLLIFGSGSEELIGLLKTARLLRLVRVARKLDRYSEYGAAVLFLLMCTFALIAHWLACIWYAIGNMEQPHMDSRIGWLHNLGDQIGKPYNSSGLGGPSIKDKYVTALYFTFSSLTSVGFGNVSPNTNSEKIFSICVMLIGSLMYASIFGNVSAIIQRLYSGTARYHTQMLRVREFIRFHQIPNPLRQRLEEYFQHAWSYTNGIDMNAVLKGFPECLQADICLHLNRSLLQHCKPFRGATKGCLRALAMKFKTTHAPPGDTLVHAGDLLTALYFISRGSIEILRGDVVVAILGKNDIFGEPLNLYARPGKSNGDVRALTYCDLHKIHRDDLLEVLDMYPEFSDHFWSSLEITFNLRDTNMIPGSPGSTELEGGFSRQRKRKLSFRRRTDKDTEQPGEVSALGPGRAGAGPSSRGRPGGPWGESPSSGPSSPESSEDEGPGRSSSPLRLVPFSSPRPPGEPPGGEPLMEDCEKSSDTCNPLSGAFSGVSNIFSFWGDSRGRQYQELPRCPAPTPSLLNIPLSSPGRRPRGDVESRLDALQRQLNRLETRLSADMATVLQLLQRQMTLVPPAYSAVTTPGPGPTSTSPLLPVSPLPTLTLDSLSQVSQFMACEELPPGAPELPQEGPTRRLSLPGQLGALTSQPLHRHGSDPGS
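Note: peak tail current of the secondary pulse compared with the same well before compound.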

Compound	hERG current change (%, negative = inhibition) at 10uM [%]
CCOc1cc(/C=N/NS(=O)(=O)c2ccc(OC)cc2)ccc1OCCN1CCOCC1	-53.8
Cc1cccc(NS(=O)(=O)c2ccc(C(=O)NCC(c3ccco3)N3CCCCC3)cc2)c1C (stereo not drawn)	-55.6
O=C(CCCn1c(=O)[nH]c2cc(Cl)ccc2c1=O)NCCN1CCN(c2ccccc2)CC1	-48.4
O=C(c1ccco1)N1CCN(C(c2ccc(Cl)cc2)c2nnnn2CC2CCCO2)CC1 (stereo not drawn)	-22.1
COc1cccc(CNC(=O)C2CCN(S(=O)(=O)N3CCC(C)CC3)CC2)c1	-3.44
O=C(c1cccc(C(F)(F)F)c1)N1CCC(O)(CS(=O)(=O)Cc2ccccc2Cl)CC1	-8.87
COc1ccc(C(=O)Nc2ccccc2C(N)=O)cc1	-18.9
O=C(CCCCCN1C(=O)[C@@H]2Cc3ccccc3CN2C1=O)Nc1cccc(F)c1	-67.9
CCCOc1ccc(-c2nc(N3CCN(CC)CC3)c3ccccc3n2)cc1	-17.3
CC(C)CCN(C(=S)Nc1cccc(F)c1)C1CCN(C(C)C)CC1	-42.9
CCOc1ccc(NC(=O)Cn2c(=O)n(CCCC(=O)NC3CCN(Cc4ccccc4)CC3)c(=O)c3ccccc32)cc1	-38
COc1ccc(-n2c(-c3ccco3)nc3c(cnn3-c3ccc(C)cc3)c2=O)cc1	1.88
CCn1cc(C(=O)N2CCN(c3ccccc3OC)CC2)c2cc(OC)c(OC)cc2c1=O	-1.96
CCCCNCc1cc(Br)c(OCC(=O)NCc2ccccc2)c(OC)c1.Cl	-39.4
O=C(CN(Cc1ccco1)C(=O)Cn1nnc(-c2cccs2)n1)NCc1ccccc1	-51.7
COc1ccc(N2CCN(C(=O)c3ccc(OCc4c(C)noc4C)c(OC)c3)CC2)cc1	6.01
COc1ccc(Br)c(C(=O)NNC(=O)c2ccc(NS(=O)(=O)c3cccs3)cc2)c1	12.6
COC(=O)c1ccc(N2CCN(C(=O)c3ccccc3)CC2)c(NC(C)=O)c1	-39.8
O=c1c2cc(NC(=S)N3CCCC3)ccc2nc2n1CCCCC2	-28
CSC1=NCCN1C(=O)COc1ccccc1	11.3
S=c1[nH]nc(COc2ccc(Cl)cc2)n1C1CCCCC1	14.3

Compound	hERG current change (%, negative = inhibition) at 10uM [%]
CN(C)S(=O)(=O)c1ccc(C(=O)NCC2(N3CCOCC3)CCCCC2)cc1	-9.69
CCC(C)(C)C1CCC(=NNC(=O)c2ccoc2C)CC1 (stereo not drawn)	6.38
Cc1ccc(OCC(O)CN2CCOCC2)cc1 (stereo not drawn)	8.2
CCOc1ccc(S(=O)(=O)NCCC(=O)N(C)Cc2cccs2)cc1	-20.9
CC(C)Cc1cc(CN2CCCC(CO)(Cc3cccc(Cl)c3)C2)[nH]n1 (stereo not drawn)	-52.5
O=C(NCc1ccccc1)C12CN(Cc3ccccc3)CC1C(c1cccc([N+](=O)[O-])c1)=NO2 (stereo not drawn)	-14.6
CCc1nc(C)ccc1OCC(=O)N(CC)CC.O.O=C(O)C(=O)O	-30.9
CCC(=O)N1N=C(c2cccs2)CC1c1ccc(C)cc1 (stereo not drawn)	2.52
CC(=O)c1cc(CN2CCN(CCC(C)C)C(CCO)C2)cs1 (stereo not drawn)	-5.53
CN(/N=C/c1ccncc1)c1cnc2ccccc2n1	19.3
CC(C)Sc1nnc([C@@H]2CCCN2C(=O)OC(C)(C)C)o1	14.7
O=C(c1ccc(F)cc1)C1CCN(S(=O)(=O)c2ccccc2)CC1	-43.1
CCCCCCn1cc(C(=O)O)c(=O)c2cc(F)c(N3CCCCC3)cc21	5.7
O=S(=O)(/C=C/c1ccccc1)N1CCOCC1	7.65
c1ccc2c(CSCCc3ccncc3)cccc2c1	-17.6
CCN(CC(=O)NCc1ccc(Cl)cc1)C(=O)CCc1ccccc1O	-54.1
COc1cc(OC)cc(-c2c(C#Cc3ccsc3)c3cc(-c4ccc5c(c4)OCCO5)ccc3n2C)c1	7.37
O=C(O)C(=O)O.O=C(c1ccc(F)cc1)N1CCN(C2CC3CCC2C3)CC1 (stereo not drawn)	-2.85
Nc1c(N=O)c(=O)[nH]c(=O)n1-c1ccccc1	10.2
CCOC(=O)C1CCC(CNCc2ccc(Cl)cc2)CC1 (stereo not drawn)	-69.2
CCCCOC(=O)c1ccc(NC(=S)N2CCN(c3ncc4c(=O)c(C(=O)O)cn(CC)c4n3)CC2)cc1	11.2

Compound	hERG current change (%, negative = inhibition) at 10uM [%]
CCCOc1cccc(C(=O)N2CCN(C(=O)C3CCCO3)CC2)c1 (stereo not drawn)	7.15
COc1cc(-c2noc(C)c2C#Cc2ccccn2)cc(OC)c1OC	-29
CCCCNCCOCCOc1ccc(Cl)cc1Br.O=C(O)C(=O)O	-57.9
CCc1cc2c(=O)n(Cc3ccccc3)c(SC3CCOC3=O)nc2s1 (stereo not drawn)	-80.4
COCCSc1ccccc1C(=O)NCc1cccnc1	18.7
O=C(O)/C(=C/c1cccnc1)NC(=O)c1ccccc1	20.3
CN(C(=O)c1cccc(S(=O)(=O)N2CCCCC2)c1)C1CCS(=O)(=O)C1 (stereo not drawn)	2.39
CCc1ccc(-c2cc(C(=O)N/N=C/c3ccccn3)[nH]n2)cc1	-41.7
O=C(NN=C1C2CC3CC1CC(Cl)(C3)C2)c1cccs1	8.54
COc1ccccc1-n1cnc2c(c1=O)c1nc3ccccc3nc1n2-c1ccc(C)cc1	-19.7
CCOc1ccccc1N1CC(C(=O)N2CCN(Cc3ccc(C#N)cc3)CC2)CC1=O (stereo not drawn)	-67.3
Cc1ccc2sc(N(CCCN(C)C)C(=O)c3nc4ccccc4s3)nc2c1C.Cl	3.59
COc1cc(N)c(Cl)cc1C(=O)NC1CN2CCC1CC2.Cl.O (stereo not drawn)	-11.1
COc1ccccc1N1CCN(C(=O)CCC(=O)N2CCN(c3ccc(F)cc3)CC2)CC1	-17
CN(C)CCCNc1ncnc2c1c(-c1ccccc1)cn2-c1ccccc1	-64.4
CN(CCOc1ccccc1)C(=O)C1CCC(=O)N(CCc2ccc(Cl)cc2)C1 (stereo not drawn)	-84.9
Cc1ccc(C)c(-n2c(C)cc(/C=N/NC(=O)c3c(C)nc4cc(C)ccn34)c2C)c1	-0.122
CC(=O)c1cccc(NC(=O)C(CC(C)C)NC(=O)C2CCCCC2)c1 (stereo not drawn)	-4.77
CCc1nnc(NC(=O)CN2C(=O)c3ccccc3S2(=O)=O)s1	10.7
Cc1c(C#N)c(N)nc(Cl)c1C#N	25.9
COc1cc(C(=O)Nc2ccc(C(=O)c3cccs3)cc2)cc(OC)c1OC	-10.1

Compound	hERG current change (%, negative = inhibition) at 10uM [%]
C=CCn1c(=O)/c(=C/c2ccc(O)cc2)s/c1=C(/C#N)c1nnc2n1CCCCC2	-16.6
COc1cc(S(=O)(=O)NCCN2CCOCC2)ccc1-n1cnnn1	17.5
O=[N+]([O-])c1ccc(CN2CCOCCOCCOCC2)cc1	-59.1
Cc1oc(-c2ccccc2Cl)nc1CSCC(=O)N1CCCC1	-19.9
COc1ccc(CN(CCN)C2CC(C)N(C)CC2C)cc1.Cl (stereo not drawn)	7.07
NC(=O)c1ccccc1NC(=O)CN1CCN(Cc2ccccc2)CC1	-78.3
CCOC(=O)c1c(N)nn(C(=O)c2ccccc2F)c1-c1ccc(OC)cc1	3.53
O=C(CN(c1ccccc1)S(=O)(=O)c1ccccc1)Nc1ccc(F)cc1	22.6
Cc1ccc2[nH]c(=O)c(CN(CCO)C(=O)N(C)C)cc2c1	5.5
CC1CCC(C(C)C)C(OCC(O)CN2CCCC(C)C2)C1.Cl (stereo not drawn)	-31.6
Cc1cc(C)cc(NC(=O)N2CCN(Cc3ccc4c(c3)OCO4)CC2)c1	-59
CCOC(=O)C1CCCN(C(=O)c2cc(S(=O)(=O)N3CCCCCC3)ccc2OC)C1 (stereo not drawn)	-17.4
O=S(=O)(c1ccccc1)c1nc(-c2ccco2)oc1NCc1cccnc1	-20.1
COc1ccc(CCNC(=O)COc2ncnc3ccccc23)cc1OC	16.3
O=C(CSc1ncccn1)NNC(=O)c1ccccc1	-4.48
O=C1CC(NS(=O)(=O)c2ccc3ccccc3c2)CN1c1ccccc1 (stereo not drawn)	-0.798
Cl.Clc1ccc(CNCC2CCCO2)c(Cl)c1 (stereo not drawn)	-2.74
CCn1cc(CN2CCC(C(=O)Nc3cccc(-c4cscn4)c3)CC2)cn1	-15.4
